# Assay outcomes: PubChem BioAssay, National Center for Advancing Translational Sciences (NCATS)
# Rows were chosen to be rich in hits. Some 2.4% of all compounds tested hit in one or more screens of this group.
# AmpC inh no det = inhibitors of E. coli AmpC beta-lactamase without detergent. Potency, µM (top dose mostly 28.7 µM), for the others: top-dose activity change, negative = inhibition. AmpC nitrocefin hydrolysis, absorbance 480 nm, no detergent. P00811. hit rate 1.8% among 71,000. AID 585; further: % of control where 0% means no effect
# Target sequence (P00811 whole entry, looked up): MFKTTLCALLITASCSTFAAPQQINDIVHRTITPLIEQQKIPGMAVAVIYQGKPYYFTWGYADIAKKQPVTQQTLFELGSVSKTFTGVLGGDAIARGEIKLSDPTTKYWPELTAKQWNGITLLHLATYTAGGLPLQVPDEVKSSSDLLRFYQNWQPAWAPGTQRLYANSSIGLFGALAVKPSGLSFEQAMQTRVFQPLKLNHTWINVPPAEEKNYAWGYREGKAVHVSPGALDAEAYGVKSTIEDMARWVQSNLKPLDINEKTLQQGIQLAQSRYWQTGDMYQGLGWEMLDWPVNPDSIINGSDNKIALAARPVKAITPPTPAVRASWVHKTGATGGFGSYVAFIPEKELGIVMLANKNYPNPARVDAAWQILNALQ
#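 AmpC, 20 mM phosphate pH 7.0; 15 min cpd preinc, RT; start with nitrocefin (800 uM stock); A480 kinetic read, 20 s intervals, 4 min. No-enzyme wells = negative control.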
# Anthrax LT inh = inhibitors of anthrax lethal toxin internalization; Potency, µM (series often up to 40 µM), for the others: at the top dose activity change, negative = inhibition, usual class: inhibitors; Cells, anthrax lethal toxin internalization, FRET ratio (460/530); hit rate 0.67% among 70,000; further: on the % scale 0 is the no-effect control and ±100 the full control effect; nearly all actives have a fitted effect of over 50% in size
# Prx2 Sm inh = blocks S. mansoni peroxiredoxin 2 enzymatic activity | S. mansoni Prx2 activity coupled to TGR/GSH (TGR is thioredoxin glutathione reductase), NADPH fluorescence loss, qHTS | Potency, µM | hit rate 0.07% among 65,000
#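 Prx2 inhibition was measured as reduced NADPH consumption when electrons flowed from NADPH through TGR and glutathione to Prx2 and H2O2. Plates were read kinetically over 8 min; enzyme reagents were held at 4 deg C during dispensing.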
# AmpC inh det = blocks E. coli AmpC beta-lactamase in presence of detergent; hit rate 0.09% among 71,000; purified AmpC, nitrocefin hydrolysis with detergent; Potency, µM (top dose mostly 28.7 µM), inactives show at the top dose activity change, negative = inhibition; P00811; active means well fitted curve in the direction sought with a large enough effect; inconclusive means small, poorly fitted or top-dose-only effect; further: on the % scale 0 is the no-effect control and ±100 the full control effect
#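 E. coli AmpC (5.3 nM) in 20 mM phosphate pH 7.0 with 0.01% Triton X-100, preincubated 15 min RT with compound; nitrocefin (2 uL of 800 uM stock) hydrolysis followed by 480 nm absorbance every 20 s over 4 min.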
# * = called active by the depositor; ? = inconclusive; . = no result given; ! = not confirmed by another sample; [ ] = remark or other dose. Unless noted, the call rests on the fitted dose curve. Potency means the concentration at half of the fitted maximal effect.
SMILES,AmpC inh no det,Anthrax LT inh,Prx2 Sm inh,AmpC inh det
O=C(Nc1cccnc1)C(Cc1ccccc1)n1cccc1 (stereo not drawn),27%,-1%,>57,8%
O=C(NCc1ccccc1)c1cc(-n2cnnc2)ccc1Cl,9%,3%,>57,-3%
CCCCNC(=O)c1ccc(CS(=O)(=O)c2ccc(OC)cc2)o1,4µM*[single pt active],-6%,>57,11%
CCCCN(C)Cc1c(C)[nH]c2ccc(OCC)cc2c1=O,4µM*[single pt active],-4%,>57,16%
Cn1c(=O)oc2cc(S(=O)(=O)N3CCC(C(=O)NCc4cccs4)CC3)ccc21,3.2µM*[single pt active],-2%,>57,11%
CC1(C)S[C@@H]2[C@H](NC(=O)C3(N)CCCCC3)C(=O)N2[C@@H]1C(=O)O,0.01µM*,-27%[8 µM],>57,0.01µM*
CCCOC(=O)Cc1n[nH]c(=O)[nH]c1=O,-12%,-11%,>57,7%
O=C(c1cccn2c(=O)c3cc(Cl)ccc3nc12)N1CCOCC1,13%,-5%,>57,-3%
Cc1ccc(N2CCN(CCc3nc4cc(NS(C)(=O)=O)ccc4n3C)CC2)cc1,43%,?,>57,1%
CCCOc1nc(N)c(C#N)c(-c2ccccc2F)c1C#N,0%,7.9µM*,>57,-3%
COC(=O)c1ccc2c(c1)N(Cc1cc(C)ccc1C)C(=O)c1ccccc1S2=O (stereo not drawn),4µM*[single pt active],-5%,>57,13%
COC(=O)c1ccc2c(c1)N(C)CCS2,4µM*[single pt active],10%,.,12%
O=S(=O)(CCc1ccccc1)/N=C/c1cccs1,-5%,10%,>57,-1%
CCOCC(=O)Nc1ccc2c(c1)OCCO2,10%,-5%,>57,-3%
CC(C)(C)c1cc(/C=C(\C#N)C(N)=S)cc(C(C)(C)C)c1O,-1%,7.9µM*,>57,-1%
Fc1ccc(OCc2nc(-c3ccc(Br)o3)no2)c(F)c1,2.5µM*[single pt active],?,>57,10%
COCCn1c(SCC(=O)Nc2sc(C)c(C)c2C#N)nnc1-c1ccc(OC)cc1,78%,-17%,>57,4%
CC(C)N(Cc1nc(-c2ccccc2)no1)C(=O)CN(C)S(=O)(=O)c1ccccc1,73%,-15%,>57,-3%
O=C(O)/C=C\c1c2ccc(=O)c(O)c-2oc2c(O)c(O)ccc12,1.6µM*,?,>57,2µM*
O=C(Cn1ncc2c(=O)oc3ccccc3c21)N1CCCc2ccccc21,15%,-4%,>57,-2%
CCCC(c1nnnn1C(C)(C)CC)N(Cc1ccco1)Cc1cc2ccc(OC)cc2[nH]c1=O (stereo not drawn),51%,?,>57,3%
COc1cccc(-c2ccc3ncnc(NCc4ccccc4)c3c2)c1,-12%,?,>57,4%
CCOc1ccc(NC(=O)CN2C(=O)COc3ccc(Cl)cc32)cc1,4µM*[single pt active],?,>57,14%
O=C1c2cccnc2C(=O)N1c1cccc(-c2nc3ccccc3o2)c1,44%,-6%,>57,-1%
Cc1nnc2ccc(N3CCN(c4ccccn4)CC3)nn12,4µM*[single pt active],-4%,>57,15%
SMILES,AmpC inh no det,Anthrax LT inh,Prx2 Sm inh,AmpC inh det
CCc1cc2c(=O)n(Cc3ccco3)c(SCc3c(C)noc3C)nc2s1,29%,10µM*,>57,7%
CC(C)=CCC/C(C)=C/COc1c2ccoc2cc2oc(=O)ccc12,13µM*,?,>57,14%
Oc1c(Cl)c(Cl)c(Cl)c(Cl)c1Cl,1%,20µM*,.,7%
Cc1cccc(NC(=O)Nc2ccc(C#N)cc2)n1,0%,-7%,>57,3%
Cc1nnc2ccc(N3CCC(C(N)=O)(N4CCCCC4)CC3)nn12,4µM*[single pt active],-6%,>57,12%
Cc1c(O)ccc(C(=O)COc2ccccc2F)c1O,-9%,10µM*,>57,6%
O=C(Nc1nc(-c2ccc3c(c2)OCO3)cs1)C1COc2ccccc2O1 (stereo not drawn),10µM*,?,>57,12%
CC1CCCCN1CCNC(=O)CC1Oc2ccccc2NC1=O (stereo not drawn),2.5µM*[single pt active],?,>57,13%
O=C1CCc2cc(S(=O)(=O)NC(Cc3ccccc3)C(=O)NCC3CCCO3)ccc2N1 (stereo not drawn),4µM*[single pt active],4%,>57,13%
Cn1c(C(=O)Nc2ccc3c(c2)OCCO3)cc2c(=O)n(C)c3ccccc3c21,70%,?,>57,13%
CCN(CC)CCCN(C(=O)c1cccs1)c1nc(-c2ccc(OC)cc2)cs1,103%,10µM*,>57,-7%
COc1nc(Nc2ccc3c(c2)OCO3)nc(OC)n1,4µM*[single pt active],-1%,>57,11%
CN(c1ccccc1)S(=O)(=O)c1ccc(C(=O)Nc2nnc(-c3ccc(F)cc3)o2)cc1,10µM*,0%,>57,-8%
CC[C@@H]1CN2CCc3cc(OC)c(OC)cc3[C@H]2C[C@@H]1C[C@H]1NCCc2cc(OC)c(OC)cc21,.,0.02µM*,>57,.
CN1CCN(CCCNC(=O)c2ccc(CS(=O)(=O)c3ccc(Br)cc3)o2)CC1,22%,-2%,>57,10%
CCOc1ccc2[nH]c(C)c(CN3CCN(CC)CC3)c(=O)c2c1,-14%,-18%,>57,6%
O=C1c2ccccc2C(Nc2ccc3c(c2)OCCO3)N1Cc1ccc2c(c1)OCO2 (stereo not drawn),4µM*[single pt active],?,>57,11%
CCCCN(C(=O)Cn1nnc2ccccc21)C(C(=O)NCCOC)c1ccc(OC)cc1 (stereo not drawn),83%,8%,>57,-3%
O=Cc1ccc(C(=O)O)cc1,3%,-6%,.,6%
Cc1nnc(SCC(=O)Nc2ccc3c(c2)COC3=O)n1-c1ccccc1,105%,-12%,>57,8%
CCc1ccc(N2CSC3=C(C#N)C(c4cccs4)CC(=O)N3C2)cc1 (stereo not drawn),-13%,-29%,>57,-6%
O=C(NCc1ccc2c(c1)OCO2)c1ccc(CS(=O)(=O)c2ccc(Br)cc2)o1,4µM*[single pt active],?,>57,16%
Cn1c(=O)c2c(nc(CN3CCN(c4ccccc4)CC3)n2CCCc2ccccc2)n(C)c1=O,147%,-11%,>57,18%
COc1cc(S(=O)(=O)N2CCN3CCCC3C2)ccc1-n1cnnn1 (stereo not drawn),-4%,-20%,>57,-4%
COc1ccccc1N1CSC2=C(C#N)C(c3ccc(SC)cc3)CC(=O)N2C1 (stereo not drawn),2.5µM*,?,>57,11%
SMILES,AmpC inh no det,Anthrax LT inh,Prx2 Sm inh,AmpC inh det
COc1ccccc1C(=O)N(Cc1nc(-c2ccc(Cl)cc2)no1)C(C)C,92%,13µM*,>57,14%
Cc1cnnc2c1-c1no[n+]([O-])c1CC2,-5%,.,>57,-1%
Cc1ccccc1-c1ccc2ncnc(N(C)C)c2c1,77%,-18%,>57,6%
CCOC(=O)Cn1c(=O)oc2cc(S(=O)(=O)NCCCc3ccccc3)ccc21,0.32µM*[single pt active],?,>57,13%
COc1ccc(N2C(=O)CC(Sc3ncn[nH]3)C2=O)c(OC)c1 (stereo not drawn),79%,13µM*,.,-1%
CC[C@H](C(=O)[C@H](C)[C@H](O)[C@H](C)CCc1ccc(C)c(O)c1C(=O)O)[C@H]1O[C@](CC)([C@@H]2CC[C@@](O)(CC)[C@H](C)O2)C[C@H]1C,11%[12.8 µM],0.32µM*,>57,-3%[12.8 µM]
